WNV protease inh = inhibitors of WNV NS2B-NS3 protease, primary screen, biochemical, fluorogenic substrate; Genome polyprotein (West Nile virus), P06935; fluorogenic substrate Ex360/Em465; stronger effect = lower value; z-score (concentration not given with the values); 65,000 tested, 0.18% active; in the data active = z-score below about -3
Target sequence (P06935 1371-1501 limits assumed): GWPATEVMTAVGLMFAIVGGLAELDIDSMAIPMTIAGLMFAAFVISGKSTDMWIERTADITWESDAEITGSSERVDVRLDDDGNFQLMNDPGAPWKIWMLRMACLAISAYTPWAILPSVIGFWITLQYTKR
Target sequence (P06935 1502-1679 limits assumed): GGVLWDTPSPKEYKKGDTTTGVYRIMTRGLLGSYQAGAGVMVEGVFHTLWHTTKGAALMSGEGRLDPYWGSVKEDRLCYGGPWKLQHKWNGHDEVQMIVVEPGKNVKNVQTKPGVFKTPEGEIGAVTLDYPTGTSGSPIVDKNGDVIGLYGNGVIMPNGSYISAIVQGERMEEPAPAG
Cdc25B block = inhibitors of Cdc25B phosphatase catalytic domain, primary screen, biochemical, OMFP fluorescence; M-phase inducer phosphatase 2 (Homo sapiens), P30305; recombinant Cdc25B, OMFP fluorescence Ex485/Em525; inhibition, %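 (compounds tested at 10 µM final in the well)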; 65,000 tested, 0.1% active; in the data active = inhibition above about 50%
DUSP1 inh = MKP-1 phosphatase inhibitors, primary screen, biochemical, in vitro. Dual specificity protein phosphatase 1 (Homo sapiens), P28562. recombinant MKP-1, OMFP hydrolysis fluorescence. inhibition, %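 (compounds tested at a single concentration somewhere between 10 and 100 µM)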. 65,000 tested, 0.15% active. AID 374, 2006;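 active = inhibition above about 50%, limit read from the data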;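 note: 0% = DMSO max control wells and 100% = wells with enzyme stopped by NaOH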
MMP13 inh = human MMP13 inhibitors, primary screen, biochemical, FRET peptide cleavage; Collagenase 3 (Homo sapiens), P45452; MMP-13 fTHP FRET cleavage, Mca fluorescence; inhibition, % at 4 µM; 65,000 tested, 0.07% active;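 active = inhibition above the mean of compound-free control plate wells plus 3 SD, cut at about 14% in these data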;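 note: 0% = DMSO wells and 100% = wells with reference MMP-13 inhibitor after basal subtraction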
mHtt clearance = clearance of mutant huntingtin inclusions, primary screen, imaging, HeLa Exon1htt(103Q)mCFP, confocal imaging; aggregate imaging; zero = plate's median compound well; 47,000 tested, 0.42% active; AID 853, 2007; inhibition, % at 1.5 µM;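 active = inhibition of aggregate fluorescence above about 70%, also judged a hit by eye on the cell image, limit read from the data, passing the limit was not always enough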;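 note: cells exposed to compound for three days before fixation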
* = called active by the depositor; u = inconclusive; x = no result shown. An excerpt weighted towards active compounds, which were near 0.62% of everything screened.

SMILES | WNV protease inh | Cdc25B block | DUSP1 inh | MMP13 inh | mHtt clearance
COc1cccc(NC(=O)CSc2nc3n[nH]c(C)c3c(=N)n2-c2cccc(OC)c2)c1 | -3.1* | 28 | u | 0 | u
COC1(OC)C(/C=C/c2ccc(Cl)cc2)C(C#N)(C#N)C1(OC)OC (stereo not given) | x | x | x | x | 24
N#C/C(=C(/O)CSc1nnc(Cc2cccs2)n1C1CCCCC1)c1nc2ccccc2[nH]1 | 1.2 | 0 | 52* | 0 | x
C=CCn1c(SCC(=O)C(C)(C)C)nnc1-c1ccccn1 | -0.99 | -3 | 6 | 2 | -38
Cc1ccc(S(=O)(=O)N(C)CC(O)Cn2c3ccccc3c3ccccc32)cc1 (stereo not given) | x | x | x | x | 27
O=C(CCC1CCCC1)N1CCN(C(=O)c2ccco2)CC1 | 0.69 | 0 | 11 | -2 | 72*
Cc1cc(NC(=O)CSc2nc(C(C)C)nc3sc4c(c23)CCCC4)no1 | -0.04 | 0 | 11 | -4 | x
O=C(CSc1nccc(=O)[nH]1)c1ccccc1Br | x | x | x | x | -125
C#CCn1c(S(=O)(=O)Cc2ccc(OC)cc2)nc(-c2ccccc2)c1-c1ccccc1 | x | x | x | x | -33
CCOc1ccc(NC(=O)N(C2CCCCC2)C2CCN(C(C)=O)CC2)cc1 | 1.9 | 64* | 2 | -8 | x
O=C(c1ccccc1F)N(Cc1ccc2c(c1)OCO2)Cc1cc2cc3c(cc2n2nnnc12)OCO3 | x | x | x | x | 29
COc1ccc2c(C)cc(N3CCOCC3)nc2c1 | x | x | x | x | 73*
COc1ccc(S(=O)(=O)Nc2cc(C)cc(C)n2)c2ccccc12 | 0.86 | -8 | 5 | -1 | 86*
Cc1nc(SCC(=O)NCCc2ccccc2)nc(C)c1C | x | x | x | x | -40
Clc1cccc(Cl)c1CO/N=C/c1c(-c2ccccc2)nc2n1CCS2 | x | x | x | x | 5
CCOC(=O)N=S(=O)(Oc1ccc([N+](=O)[O-])cc1)c1ccccc1 (stereo not given) | x | x | x | x | 78*
COc1ccccc1C(=O)NCC1CCN(c2ccc(S(=O)(=O)N3CCOCC3)cc2)CC1 | x | x | x | x | -94
O=C(CSCc1n[nH]c(=O)[nH]1)NCCOc1cccc(Oc2ccccc2)c1 | 0.32 | -8 | 10 | 15* | 38
COc1ccc(CCNC(=O)CSc2nnc(-c3ccc(F)cc3)o2)cc1OC | -6.1* | 0 | -1 | 1 | -2
Cc1ccc2c(c1)c1c(n2CC(O)Cn2c(C)nc3ccccc32)/C(=N\O)CCC1 (stereo not given) | 0.05 | 3 | 31 | -11 | 100*
CCCCOCCCNC(=O)N[C@@H](CC(C)C)C(=O)O | -3.7* | -11 | -1 | 4 | 5
CC(C)(C)OC(=O)N1CCC[C@H]1C(=O)NCC1CCC(C(=O)O)CC1 (stereo not given in full) | -0.27 | 0 | -31 | -4 | x
Cc1cccc(OCC(=O)Nc2cc(C)ccc2O)c1 | 0.52 | -8 | -3 | -1 | 85*
Cc1ccc(Cn2nnc3c(=O)n(Cc4cccc(C)c4)cnc32)cc1 | 0.25 | 3 | 1 | 14* | 5
CCNC(=O)Cn1cc(C#N)c2ccccc21 | x | x | x | x | 28
SMILES | WNV protease inh | Cdc25B block | DUSP1 inh | MMP13 inh | mHtt clearance
COc1ccc(CN2CC(C(=O)NCCCN3CCOCC3)CC2=O)cc1 (stereo not given) | -0.99 | 65* | 22 | -7 | 40
COc1ccc(CNc2nc(NCc3ccc(OC)c(OC)c3)n(C(=O)c3cccs3)n2)cc1OC | x | x | x | x | -15
CCn1nnnc1SCC(=O)N1CCCc2ccccc21 | x | x | x | x | 11
Clc1ccc(-n2c(SCc3nc4ccccc4[nH]3)nnc2-c2ccncc2)cc1 | x | x | x | x | -2
COC(=O)CSc1nc(NC#N)nc(NC(C)C)n1 | x | x | x | x | 34
COc1ccccc1-n1c(SCC(=O)N2CCOCC2)nc(O)c(Cc2ccccc2)c1=O | -8.6* | 8 | 4 | -2 | 21
CCCn1nnc(NC(=O)c2ccc(Br)cc2)n1 | -1.5 | 0 | -1 | -3 | x
CC(C)n1c(SCC(=O)Nc2nc3c(s2)CCCC3)nc2c1c(=O)n(C)c(=O)n2C | x | x | x | x | 48
COc1cccc(CNC(=O)C2CCN(S(=O)(=O)c3ccc4c(c3)CCC(=O)N4)CC2)c1 | -3.3* | -7 | 2 | 3 | x
CC(C)NC(=O)c1ccc(C2SCC(=O)N2Cc2ccccc2)cc1 (stereo not given) | x | x | x | x | -1
COC(=O)c1[nH]c2ccc(Cl)cc2c1NC(=O)C1CC1 | 0.6 | 84* | -8 | -39 | 5
Cc1ccc(NC2CC(=O)N(CCc3ccccc3)C2=O)cc1 (stereo not given) | x | x | x | x | 39
CCCCCCCCCOC(=O)C(CC(=O)O)N1CCOCC1 (stereo not given) | x | x | x | x | 55
Cc1ccc(C(=O)N2CCN(c3ccccc3)CC2)cc1C | -0.42 | -11 | 4 | 3 | x
CC(NC(=O)c1ccc2c(c1)OCO2)C1CCCO1 (stereo not given) | 2.1 | -16 | 56* | -1 | x
CC1=C(C(=O)OCc2ccc3c(c2)OCO3)C(c2ccccc2)NC(=O)N1 (stereo not given) | -1.2 | -19 | 1 | -7 | 74*
CN(C)c1ccc(P(=O)(OCc2ccccc2)C(O)c2ccncc2)cc1 (stereo not given) | -0.03 | 3 | 9 | 1 | 74*
CCOc1ccc(NC(=O)N(C2CCCCCC2)C2CCN(C(C)=O)CC2)cc1 | 0.58 | -2 | 34 | 1 | 0
Cc1c(N=C2NC(=O)C(CC(=O)Nc3ccc(Cl)cc3)S2)c(=O)n(-c2ccccc2)n1C (stereo not given) | 1.2 | 5 | 7 | -5 | 70*
CC(C)CCN1CC(C(=O)NCc2ccc(F)cc2)CC1=O (stereo not given) | -4* | 0 | 2 | -5 | x
c1ccc(SCc2nc(-c3ccncc3)no2)cc1 | -0.69 | 5 | 74* | 5 | 5
O=C(Nc1cccc(F)c1)c1cccnc1N1CCOCC1 | -0.49 | 11 | -6 | -5 | 23
Cc1cc(NC(=O)CSc2nc3sc4c(c3c(=O)n2C)CCCC4)no1 | -0.94 | 5 | -6 | 0 | x
CC1Cc2cc(/C(O)=C3\C(=O)C(=O)N(CCN(C)C)C3c3ccccc3F)ccc2O1 (stereo not given) | -0.31 | -14 | -16 | -4 | 80*
Cc1ccc(NC(=O)COC(=O)Cn2c(C)csc2=O)cc1C | 0.17 | -14 | 2 | -10 | -47
Cc1ccc(NC(=O)Cn2nnc(C(=O)NCc3ccco3)c2N)cc1 | x | x | x | x | 71*
CCOC(=O)c1c(NC(=O)CSc2nnc(Cc3ccccc3)o2)sc(C)c1C | x | x | x | x | 2
CC(C)N(C(=O)C(F)(F)F)C(C(=O)NC1CCCCC1)c1ccncc1 (stereo not given) | x | x | x | x | -28
CC1CCN(S(=O)(=O)c2ccc3c(c2)c(=O)c(C(=O)NC2CCCC2)cn3C)CC1 | 1.2 | -1 | 50* | -4 | 32
CC(C)N1CCc2c(sc(NC(=O)c3ccc(S(=O)(=O)N4CCOCC4)cc3)c2C(N)=O)C1 | -0.92 | -9 | 9 | 14* | x

Bioassay records deposited in PubChem BioAssay by several laboratories.
